Screen size: about 360,000 compounds; about 25,000 (6.9%) were called active. Not shown: some 9% with an inconclusive outcome. The full list was thinned out, with actives kept by preference. Unmarked numbers belong to inactive results. The call rests on the fitted dose curve; in most records, active means well fitted inhibition curve with a large enough effect; inconclusive means small, poorly fitted or top-dose-only effect; inactive means flat fitted curve, though single readings scatter.
Target: Luciferin 4-monooxygenase (Photinus pyralis) (UniProt P08659)
Assay: qHTS profiling assay for firefly luciferase inhibitor/activator using purifed enzyme and Km concentrations of substrates (counterscreen for miR-21 project); further: nearly all actives have a fitted effect of over 55% in size;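 on activity change, negative = inhibition: plate controls were vehicle for no effect and reference inhibitor for full effect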
Settings: purified FLuc, luminescence inhibition; series mostly up to 57.5 µM; activity change, negative = inhibition: at the top concentration
Procedure, shortened: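 Purified P. pyralis luciferase, 10 nM final, with Km-level 10 uM D-luciferin and 10 uM ATP in 50 mM Tris acetate pH 7.5, 10 mM Mg acetate, 0.01% Tween-20, 0.05% BSA; 6-point qHTS titration about 60 µM downward; luminescence read.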
Potency means the concentration at half of the fitted maximal effect.

Sequence of Luciferin 4-monooxygenase (Photinus pyralis) (P08659 whole entry, looked up): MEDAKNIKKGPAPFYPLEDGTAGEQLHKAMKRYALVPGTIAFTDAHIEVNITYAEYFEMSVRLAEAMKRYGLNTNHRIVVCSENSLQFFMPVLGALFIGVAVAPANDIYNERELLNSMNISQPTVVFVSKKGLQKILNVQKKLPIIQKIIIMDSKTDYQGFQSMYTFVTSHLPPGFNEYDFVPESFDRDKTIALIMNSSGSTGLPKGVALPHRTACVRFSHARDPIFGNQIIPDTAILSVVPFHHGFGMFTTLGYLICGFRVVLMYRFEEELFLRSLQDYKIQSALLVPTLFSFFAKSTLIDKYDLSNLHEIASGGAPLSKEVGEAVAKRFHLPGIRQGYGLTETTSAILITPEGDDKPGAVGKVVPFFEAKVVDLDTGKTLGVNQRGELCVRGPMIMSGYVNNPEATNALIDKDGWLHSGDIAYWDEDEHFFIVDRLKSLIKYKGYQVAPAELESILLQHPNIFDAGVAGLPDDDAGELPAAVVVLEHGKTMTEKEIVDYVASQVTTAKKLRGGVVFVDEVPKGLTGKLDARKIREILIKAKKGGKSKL

Row | SMILES | activity change, negative = inhibition | Potency
1 | COC(=O)c1ccccc1NC(=O)Cn1c(=O)n(-c2cccc(C(F)(F)F)c2)c(=O)c2c(C)c(C)sc21 | -7.45% | 
2 | COc1ccc(CNC(=O)c2cc3c(=O)[nH]c4ccccc4c3s2)cc1 | 0.566% | 
3 | C/C(=N\NC(N)=S)c1cccnc1 | 0.115% | 
4 | CCC(=O)Nc1ccc(C(=O)NNC(=O)c2ccc(Cl)cc2)cc1 | -3.51% | 
5 | O=C(Nc1cccnc1)c1noc2c1CCCCC2 |  | 7.57 µM (active)
6 | CCOC(=O)c1ccc(NC(=O)Cn2c(=O)cc(C)c3c(C)nn(-c4cccc(F)c4)c32)cc1 | -1.71% | 
7 | Cc1cc(C)nc(SCC(=O)c2ccc(Cl)cc2)n1 | 1.59% | 
8 | Cc1ccc(CSc2nc3[nH]ncc3c(=O)[nH]2)cc1 |  | 13.5 µM (active)
9 | COc1cccc(C(=O)NC(=O)Nc2ccc(-c3cc(C(F)(F)F)nn3-c3ccccc3)cc2)c1 | -3.37% | 
10 | CCn1c(=O)c(=O)n(CC)c2cc(N3CCCCC3)c(NC(=O)c3cccc(F)c3)cc21 | 4.07% | 
11 | CCCCN1CC(c2nc3ccccc3n2CCCCOc2ccc(C)cc2C)CC1=O (stereo not given) | -1.5% | 
12 | CC(C)C(=O)Nc1ccc2c(c1)oc1ccccc12 |  | 2.69 µM (active)
13 | Cc1ccc(-c2nc(SCc3ccc(Br)cc3)n3[nH]c(=O)cc3n2)cc1 | -10.4% | 
14 | O=C(CN1CCCCC1)Nc1ccccc1C(=O)NC1CC1 | -9.75% | 
15 | O=C(COC(=O)Cc1ccc(Br)cc1)Nc1ccc(N2CCOCC2)cc1 | 1.52% | 
16 | CN(C(=O)CSc1nc2ccccc2n1Cc1ccccc1C#N)c1ccccc1 | -8.81% | 
17 | CCCCCCSc1nsc(N)n1 |  | 26.9 µM (active)
18 | CC(C)CCN(C(=O)Nc1ccc(Cl)c(Cl)c1)C(C)c1cccs1 (stereo not given) | 2.6% | 
19 | CCOC(=O)CN1C(=O)N[C@@H](c2ccc(Br)cc2)C(C(C)=O)=C1C | -0.544% | 
20 | COc1ccc(NC(=O)CN(C)C(=O)/C=C/c2cn(Cc3ccccc3)nc2-c2cccnc2)cc1 | -3.23% | 
21 | CCCCN1C(=O)CC(N2CCOCC2)C1=O (stereo not given) | -0.0203% | 
22 | CCN(C(=O)COC(=O)CCOc1cccc(C)c1)c1c(N)n(Cc2ccccc2)c(=O)[nH]c1=O | 1.73% | 

Row | SMILES | activity change, negative = inhibition | Potency
23 | Cc1ccc2nc(-c3ccncc3)cc(C(=O)Nc3ccc4c(c3)OCCO4)c2c1 | -14.4% | 
24 | Cc1cccc(C)c1NC(=O)COC(=O)c1c(C)nn(-c2ccccc2)c1C | -19% | 
25 | CCCCC(=O)Nc1cc(C)c2c(=O)oc3ccccc3c2n1 | -17.8% | 
26 | CCOC(=O)c1ccc(NC(=O)C2CCN(S(=O)(=O)c3ccc4c(c3)CCCC(=O)N4)CC2)cc1 | -2.69% | 
27 | C/C(=N\NC(=O)Cc1ccc(Cl)cc1)c1ccccn1 | 5.25% | 
28 | O=C(Nc1ccc2c(c1)CCC2)c1cccc(S(=O)(=O)N2CCN(c3ccc(F)cc3)CC2)c1 | 8.68% | 
29 | CCOc1ccc(N(CC)S(=O)(=O)N2CCCC(C(=O)Nc3ccc(C(C)=O)cc3)C2)cc1 (stereo not given) | 2.45% | 
30 | CCc1nnc(NC(=O)c2nc3nccc(C)n3n2)s1 | 1.07% | 
31 | CCC(=O)N1CCc2cc(CNC(=O)Nc3ccccc3Cl)ccc21 | -15.3% | 
32 | CCS(=O)(=O)N1Cc2ccccc2CC1C(=O)Nc1nc2ccc(F)cc2s1 (stereo not given) |  | 15.1 µM (active)
33 | CN(C)c1ccc(/C=N/NC(=O)C(O)c2ccc(Br)cc2)cc1 (stereo not given) | -17.4% | 
34 | CCC(C(=O)Nc1cc(OC)ccc1OC)n1c(=O)c(C(F)(F)F)nc2ccccc21 (stereo not given) | -0.546% | 
35 | COc1ccc(S(=O)(=O)NCC(=O)NCc2cc(=O)n(C)c(=O)n2C)cc1F | 4.13% | 
36 | Cc1ccc(CN2CC(C(=O)NNC(=O)Cn3ccc(C(F)(F)F)n3)CC2=O)cc1 (stereo not given) | 4.2% | 
37 | Cc1ccc2[nH]cc(CCCN3C(=O)c4ccccc4C3=O)c2c1 | -19.3% | 
38 | COc1ccc(Cl)cc1NC(=O)CN(C)C(=O)c1ccc2n[nH]nc2c1 | 4.74% | 
39 | CCc1c(C)sc(NC(=O)C2c3ccccc3Oc3ccccc32)c1C(=O)OC(C)C | 0.745% | 
40 | Cc1cccc(-n2c(Cc3cc(=O)[nH]c(=O)[nH]3)nnc2SC(C)C)c1 | -0.177% | 
41 | Cc1nonc1C(=O)N/N=C/c1ccc(O)cc1 |  | 6.01 µM (active)
42 | CCN(CC)CCCSc1nc2ccccc2s1 | -18.5% | 
43 | COc1ccccc1NC(=O)COc1ccc(C(=O)OCC(=O)N(C(C)C)C(C)C)cc1OC | 4.59% | 
44 | O=C(N/N=C/c1c(Cl)[nH]c2ccccc12)c1sc2ccccc2c1Cl |  | 19 µM (active)

Row | SMILES | activity change, negative = inhibition | Potency
45 | Cc1c(NC(=O)Nc2ccccc2Cl)sc(=S)n1C | -3.73% | 
46 | CC1CCCCN1CC(=O)N1CCCc2c1c(=O)oc1ccc(OCc3ccccc3)cc21 (stereo not given) | -1.68% | 
47 | COc1ccc(COC(=O)c2n[nH]c3ccccc23)cc1F |  | 19 µM (active)
48 | COc1ccc(-n2nnnc2CNC(=O)c2ccc3ccccc3c2)cc1 | 2.8% | 
49 | CCCC(=O)N(CCN1CCOCC1)c1nc2ccc(OCC)cc2s1 | -9.15% | 
50 | CCc1ccc(C2N3CC4([N+](=O)[O-])CN2CC([N+](=O)[O-])(C3)C4(C)C)cc1 (stereo not given) | 11.6% | 
51 | Cc1cc(C)c(C#N)c(SCc2ccccc2C(=O)O)n1 | 1.73% | 
52 | Cc1ccc(-c2nc(C#N)c(NCCCn3ccnc3)o2)cc1 |  | 21.3 µM (active)
53 | CCCCC(=O)NCc1ccc(F)cc1 | 0.712% | 
54 | CCOc1ccccc1-c1cc(C(=O)N/N=C(\C)c2cccnc2)c2ccccc2n1 | 2.99% | 
55 | Cc1ccc(N2CC(c3nnc(Cc4ccccc4Cl)o3)CC2=O)cc1 (stereo not given) | 3.35% | 
56 | COc1ccccc1C(CNC(=O)c1ccc(C)c(S(=O)(=O)N2CCCCC2)c1)N(C)C (stereo not given) | -2.16% | 
57 | COc1ccc(CCC(=O)OCC(=O)Nc2ccc(C)c(S(=O)(=O)N(C)C)c2)cc1 | -10.3% | 
58 | O=C(NNS(=O)(=O)c1ccccc1C(F)(F)F)c1cc2ncc(C(F)(F)F)cc2s1 | 0.509% | 
59 | Cc1ccccc1OCC(=O)Nc1ccc2c(c1)ncn2C |  | 21.3 µM (active)
60 | COc1ccc(NC(=O)CSC2=Nc3ccccc3C3=NC(CC(=O)NCc4ccccc4OC)C(=O)N23)cc1Cl (stereo not given) | 4.79% | 
61 | O=S(=O)(c1cccc(S(=O)(=O)N2CCC(n3nnc4ccccc43)CC2)c1)N1CCCCC1 | 0.624% | 
62 | CCOC(=O)c1c(NC(=O)CNC2CCCc3ccccc32)sc(C(N)=O)c1C (stereo not given) | -10.6% | 
63 | COc1ccc(C(=O)Nc2ccccc2C(=O)N/N=C/c2ccccc2OC)cc1 |  | 0.0757 µM (active)
64 | Cc1cccc(Oc2c([N+](=O)[O-])c(=O)n(C)c3ccccc23)c1 | -3.1% | 
65 | Cc1ccc(NC(=O)c2cc(S(=O)(=O)NCCC3=CCCCC3)ccc2F)cc1C | -8.28% | 

— PubChem BioAssay AID588342 (National Center for Advancing Translational Sciences (NCATS), 2011)
